# How the values were obtained:
# Assay in all cases: pooled miR-30 sensor sort-seq; sequence = guide strand
# Conditions in all cases: shRNA
# SEC11C = molecular target: SEC11C
# SEC22B = molecular target: SEC22B
# SEC61B = molecular target: SEC61B
# SEC62 = molecular target: SEC62
# SENP1 = molecular target: SENP1
# SEMA6D = molecular target: SEMA6D
# SERPINB7 = molecular target: SERPINB7
# SERPINE2 = molecular target: SERPINE2
# SEZ6L = molecular target: SEZ6L
# SH3YL1 = molecular target: SH3YL1
# SLC20A1 = molecular target: SLC20A1
# SLC22A7 = molecular target: SLC22A7
# SLC25A25 = molecular target: SLC25A25
# SLC30A10 = molecular target: SLC30A10
# SLC30A1 = molecular target: SLC30A1
# SLC2A8 = molecular target: SLC2A8
# SLC34A1 = molecular target: SLC34A1
# Also: reference of the scale not given here.
sequence,measurement,setting,value
ATCTTTTTCATGAACTTTGATT,sensor-assay potency score (higher = more potent),SEC11C,-1.19
TCTAATACACATCTCTGTGAGC,sensor-assay potency score (higher = more potent),SEC22B,-0.275
TACTGGAACAGGGCCAACTTTG,sensor-assay potency score (higher = more potent),SEC61B,-1.5
TCCATTTCCACTACTGTGCTGG,sensor-assay potency score (higher = more potent),SEC62,-0.484
TTATCTGAGTAATAGCTTGGAT,sensor-assay potency score (higher = more potent),SENP1,0.0199
TTTTTTTTGACATTTGTGCAAG,sensor-assay potency score (higher = more potent),SEMA6D,-0.63
TTCTCTATCTTGAACTGAGGAA,sensor-assay potency score (higher = more potent),SERPINB7,-0.416
TTCTACAATATTACTTCCTGTG,sensor-assay potency score (higher = more potent),SERPINB7,-0.132
TTGAACTGTCTCTTCTGCTGTA,sensor-assay potency score (higher = more potent),SENP1,0.936
AACAGTAACAGGAATCTCCTTT,sensor-assay potency score (higher = more potent),SENP1,-0.105
TATTCTAAGGTACTCAACCTGT,sensor-assay potency score (higher = more potent),SEMA6D,-0.752
TAGAAGAGTTTCCATATCCTGA,sensor-assay potency score (higher = more potent),SERPINB7,0.0524
ATTCTTAACAAACACGGCGTTA,sensor-assay potency score (higher = more potent),SERPINE2,-0.703
TACAGCTGTGAACTTGGGCAGG,sensor-assay potency score (higher = more potent),SERPINE2,-0.9
TTCCTCAGTACAGTGTTCCAGC,sensor-assay potency score (higher = more potent),SERPINE2,-0.117
TACTTAGAGGTCATTCGCCTTG,sensor-assay potency score (higher = more potent),SERPINB7,-0.685
TTCTTCTCTATCTTGAACTGAG,sensor-assay potency score (higher = more potent),SERPINB7,-0.146
ATTTCCTTGATTGTCATCCATC,sensor-assay potency score (higher = more potent),SERPINB7,-1.25
TAGAGTTTGAATATCTTTGCGT,sensor-assay potency score (higher = more potent),SENP1,0.243
TAATATTACGTCTAGTGTCTTC,sensor-assay potency score (higher = more potent),SERPINB7,-0.265
TTCACTGAGAACTTCATCCTGA,sensor-assay potency score (higher = more potent),SENP1,0.885
TAAGATTTGTGCATCATCCTTG,sensor-assay potency score (higher = more potent),SERPINB7,1.22
TATTTTTGCAAAATTTGCCTTT,sensor-assay potency score (higher = more potent),SERPINE2,-0.263
TTGATTGGTCTGTCTTTGGTAA,sensor-assay potency score (higher = more potent),SENP1,-0.497
TGTACTAACATGTCGCCTCTGA,sensor-assay potency score (higher = more potent),SENP1,0.2
TATCAGTTAATTTATGACCTTT,sensor-assay potency score (higher = more potent),SENP1,0.136
TACTGGAACTAAGACATCGAGA,sensor-assay potency score (higher = more potent),SENP1,-0.808
TTTTCTACAATATTACTTCCTG,sensor-assay potency score (higher = more potent),SERPINB7,0.325
TAATAGGTAATATTCTTCTTTC,sensor-assay potency score (higher = more potent),SENP1,-0.79
AACAGAAACACTTGCATCGAGT,sensor-assay potency score (higher = more potent),SERPINE2,-0.757
TTCATAATTCTTCTCTATCTTG,sensor-assay potency score (higher = more potent),SERPINB7,-0.438
TTGTCAATCATATCCCTGGTTT,sensor-assay potency score (higher = more potent),SERPINE2,-0.515
TTAATATTTTACCAACTCCATT,sensor-assay potency score (higher = more potent),SERPINE2,-1.64
TATTGCAAGAGTATTCTGCAGG,sensor-assay potency score (higher = more potent),SENP1,-0.448
TTGTGCTACAGCTGTGAACTTG,sensor-assay potency score (higher = more potent),SERPINE2,-0.393
TATGTCTGTAATAGACTGCAGA,sensor-assay potency score (higher = more potent),SEMA6D,-0.657
TTTACTTCGCTCCATCAGCATA,sensor-assay potency score (higher = more potent),SENP1,-1.5
TATTTTAGTGAATACATGCATT,sensor-assay potency score (higher = more potent),SERPINE2,-0.736
TGGAATAGTAGCGACATCTTGT,sensor-assay potency score (higher = more potent),SEZ6L,-0.571
TTGATTGTCATCCATCTCTCTG,sensor-assay potency score (higher = more potent),SERPINB7,-0.525
TTTAACAGAACTATGAAAGATG,sensor-assay potency score (higher = more potent),SERPINE2,-0.755
TACAGTGTTCCAGCCATCCTGC,sensor-assay potency score (higher = more potent),SERPINE2,-0.935
TCGAGTGATCCACCTCTCCGGG,sensor-assay potency score (higher = more potent),SEZ6L,-1
TTGATGAATCAAACATGTCAGT,sensor-assay potency score (higher = more potent),SERPINE2,-0.681
TTGTCCTTCATTTTCATACTTT,sensor-assay potency score (higher = more potent),SH3YL1,-0.366
TTCTCGTTCAATTTTTCTCTTC,sensor-assay potency score (higher = more potent),SLC20A1,-0.376
TTTTCTGTCACCTAGACCCATC,sensor-assay potency score (higher = more potent),SLC20A1,-0.857
TACAACTCTGAAGTGAACAGGT,sensor-assay potency score (higher = more potent),SLC22A7,0.517
TAGGGTACAACTCTGAAGTGAA,sensor-assay potency score (higher = more potent),SLC22A7,0.4
TAGTCTCTCCACTCGTTCCAGT,sensor-assay potency score (higher = more potent),SLC25A25,-0.705
TAGACTGCAAGGTCGATGCCGG,sensor-assay potency score (higher = more potent),SLC25A25,-0.614
TTTTGTTAAGACTTTGTCCGTG,sensor-assay potency score (higher = more potent),SLC30A10,0.41
TTAAGTAATGGATAGGTTGTGT,sensor-assay potency score (higher = more potent),SLC30A1,-0.332
TCTGAGAATATTTTCTACCTTA,sensor-assay potency score (higher = more potent),SLC30A10,-0.0606
TCTTTGAACACTGTATCCGCAG,sensor-assay potency score (higher = more potent),SLC30A10,-0.212
ATTTCGGAGATGTAGACCGGGG,sensor-assay potency score (higher = more potent),SLC2A8,-0.598
ATTAGCTGCACACAGGAGCCGA,sensor-assay potency score (higher = more potent),SLC2A8,-0.991
TCTCAATGCTGATCACACCAAG,sensor-assay potency score (higher = more potent),SLC34A1,-0.785
TTCACTTGTACTTCCACTGTAT,sensor-assay potency score (higher = more potent),SLC30A1,0.732
TGAACACCATGACCACACCTGA,sensor-assay potency score (higher = more potent),SLC2A8,-0.865
